Measurements: PMC11006913
Positions count from the first letter of the chain named.

Key:
Assay in all cases: PBM; 200 nM protein, PBS
Settings in all cases: dsDNA, one strand shown
SIX6 [1] = target: T1, SIX6 (Homo sapiens, UniProt O95475 114-200, L167I)
T1 sequence: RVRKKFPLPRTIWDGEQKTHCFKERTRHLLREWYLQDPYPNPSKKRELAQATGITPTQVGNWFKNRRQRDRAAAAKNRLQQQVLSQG

SIX6 [2] = target: T2, SIX6 (Homo sapiens, UniProt O95475 114-200, L143V)
T2 sequence: T1 sequence with L30V, I54L

SIX6 [3] = target: T3, SIX6 (Homo sapiens, UniProt O95475 114-200, H141N)
T3 sequence: T1 sequence with H28N, I54L

SIX6 [4] = target: T4, SIX6 (Homo sapiens, UniProt O95475 114-200, T165P)
T4 sequence: T1 sequence with T52P, I54L

SIX6 [5] = target: T5, SIX6 (Homo sapiens, UniProt O95475 114-200, L167M)
T5 sequence: T1 sequence with I54M

SIX6 [6] = target: T6, SIX6 (Homo sapiens, UniProt O95475 114-200, L143M)
T6 sequence: T1 sequence with L30M, I54L

SIX6 [7] = target: T7, SIX6 (Homo sapiens, UniProt O95475 114-200, L143I)
T7 sequence: T1 sequence with L30I, I54L

SIX6 [8] = target: T8, SIX6 (Homo sapiens, UniProt O95475 114-200, T165G)
T8 sequence: T1 sequence with T52G, I54L

SIX6 [9] = target: T9, SIX6 (Homo sapiens, UniProt O95475 114-200, T139Q)
T9 sequence: T1 sequence with T26Q, I54L

SIX6 [10] = target: T10, SIX6 (Homo sapiens, UniProt O95475 114-200, T165A)
T10 sequence: T1 sequence with T52A, I54L

SIX6 [11] = target: T11, SIX6 (Homo sapiens, UniProt O95475 114-200, L167V)
T11 sequence: T1 sequence with I54V

SIX6 [12] = target: T12, SIX6 (Homo sapiens, UniProt O95475 114-200)
T12 sequence: T1 sequence with I54L

SIX6 [13] = target: T13, SIX6 (Homo sapiens, UniProt O95475 114-200, T165I)
T13 sequence: T1 sequence with T52I, I54L

| Sequence | binding signal (SIX6 [1]) | binding signal (SIX6 [2]) | binding signal (SIX6 [3]) | binding signal (SIX6 [4]) | binding signal (SIX6 [5]) | binding signal (SIX6 [6]) | binding signal (SIX6 [7]) | binding signal (SIX6 [8]) | binding signal (SIX6 [9]) | binding signal (SIX6 [10]) | binding signal (SIX6 [11]) | binding signal (SIX6 [12]) | binding signal (SIX6 [13]) |
| --- | --- | --- | --- | --- | --- | --- | --- | --- | --- | --- | --- | --- | --- |
| CAGTATCA | 11.2 upbm affinity estimate (log intensity, higher = more binding, comparable within an allelic series) | 10.2 upbm affinity estimate (log intensity, higher = more binding, comparable within an allelic series) | 11.1 upbm affinity estimate (log intensity, higher = more binding, comparable within an allelic series) | 9.69 upbm affinity estimate (log intensity, higher = more binding, comparable within an allelic series) | 10.5 upbm affinity estimate (log intensity, higher = more binding, comparable within an allelic series) | 10.7 upbm affinity estimate (log intensity, higher = more binding, comparable within an allelic series) | 10.3 upbm affinity estimate (log intensity, higher = more binding, comparable within an allelic series) | 11.2 upbm affinity estimate (log intensity, higher = more binding, comparable within an allelic series) | 11 upbm affinity estimate (log intensity, higher = more binding, comparable within an allelic series) | 11.1 upbm affinity estimate (log intensity, higher = more binding, comparable within an allelic series) | 10.9 upbm affinity estimate (log intensity, higher = more binding, comparable within an allelic series) | 10.9 upbm affinity estimate (log intensity, higher = more binding, comparable within an allelic series) | 10.9 upbm affinity estimate (log intensity, higher = more binding, comparable within an allelic series) |
| CATGATCA | 10.5 upbm affinity estimate (log intensity, higher = more binding, comparable within an allelic series) | 9.91 upbm affinity estimate (log intensity, higher = more binding, comparable within an allelic series) | 10.3 upbm affinity estimate (log intensity, higher = more binding, comparable within an allelic series) | 9.68 upbm affinity estimate (log intensity, higher = more binding, comparable within an allelic series) | 10.1 upbm affinity estimate (log intensity, higher = more binding, comparable within an allelic series) | 10.4 upbm affinity estimate (log intensity, higher = more binding, comparable within an allelic series) | 9.97 upbm affinity estimate (log intensity, higher = more binding, comparable within an allelic series) | 10.4 upbm affinity estimate (log intensity, higher = more binding, comparable within an allelic series) | 10.6 upbm affinity estimate (log intensity, higher = more binding, comparable within an allelic series) | 10.3 upbm affinity estimate (log intensity, higher = more binding, comparable within an allelic series) | 10.4 upbm affinity estimate (log intensity, higher = more binding, comparable within an allelic series) | 10.3 upbm affinity estimate (log intensity, higher = more binding, comparable within an allelic series) | 10.2 upbm affinity estimate (log intensity, higher = more binding, comparable within an allelic series) |
| CCGCCAGC | 9.01 upbm affinity estimate (log intensity, higher = more binding, comparable within an allelic series) | 9.02 upbm affinity estimate (log intensity, higher = more binding, comparable within an allelic series) | 9.07 upbm affinity estimate (log intensity, higher = more binding, comparable within an allelic series) | 9.02 upbm affinity estimate (log intensity, higher = more binding, comparable within an allelic series) | 9.06 upbm affinity estimate (log intensity, higher = more binding, comparable within an allelic series) | 9.02 upbm affinity estimate (log intensity, higher = more binding, comparable within an allelic series) | 9.03 upbm affinity estimate (log intensity, higher = more binding, comparable within an allelic series) | 9.05 upbm affinity estimate (log intensity, higher = more binding, comparable within an allelic series) | 9.1 upbm affinity estimate (log intensity, higher = more binding, comparable within an allelic series) | 9.05 upbm affinity estimate (log intensity, higher = more binding, comparable within an allelic series) | 9.06 upbm affinity estimate (log intensity, higher = more binding, comparable within an allelic series) | 9.05 upbm affinity estimate (log intensity, higher = more binding, comparable within an allelic series) | 9.03 upbm affinity estimate (log intensity, higher = more binding, comparable within an allelic series) |
| AGCTCCGC | 9.05 upbm affinity estimate (log intensity, higher = more binding, comparable within an allelic series) | 8.96 upbm affinity estimate (log intensity, higher = more binding, comparable within an allelic series) | 8.98 upbm affinity estimate (log intensity, higher = more binding, comparable within an allelic series) | 8.97 upbm affinity estimate (log intensity, higher = more binding, comparable within an allelic series) | 8.95 upbm affinity estimate (log intensity, higher = more binding, comparable within an allelic series) | 9.08 upbm affinity estimate (log intensity, higher = more binding, comparable within an allelic series) | 9.04 upbm affinity estimate (log intensity, higher = more binding, comparable within an allelic series) | 9.04 upbm affinity estimate (log intensity, higher = more binding, comparable within an allelic series) | 8.99 upbm affinity estimate (log intensity, higher = more binding, comparable within an allelic series) | 8.94 upbm affinity estimate (log intensity, higher = more binding, comparable within an allelic series) | 9.1 upbm affinity estimate (log intensity, higher = more binding, comparable within an allelic series) | 8.9 upbm affinity estimate (log intensity, higher = more binding, comparable within an allelic series) | 9.01 upbm affinity estimate (log intensity, higher = more binding, comparable within an allelic series) |
| GATATCAC | 11.4 upbm affinity estimate (log intensity, higher = more binding, comparable within an allelic series) | 10.3 upbm affinity estimate (log intensity, higher = more binding, comparable within an allelic series) | 11.4 upbm affinity estimate (log intensity, higher = more binding, comparable within an allelic series) | 9.67 upbm affinity estimate (log intensity, higher = more binding, comparable within an allelic series) | 10.7 upbm affinity estimate (log intensity, higher = more binding, comparable within an allelic series) | 11.1 upbm affinity estimate (log intensity, higher = more binding, comparable within an allelic series) | 10.3 upbm affinity estimate (log intensity, higher = more binding, comparable within an allelic series) | 11.4 upbm affinity estimate (log intensity, higher = more binding, comparable within an allelic series) | 11.2 upbm affinity estimate (log intensity, higher = more binding, comparable within an allelic series) | 11.2 upbm affinity estimate (log intensity, higher = more binding, comparable within an allelic series) | 11.1 upbm affinity estimate (log intensity, higher = more binding, comparable within an allelic series) | 11.1 upbm affinity estimate (log intensity, higher = more binding, comparable within an allelic series) | 11.1 upbm affinity estimate (log intensity, higher = more binding, comparable within an allelic series) |
| GACGGCCC | 8.94 upbm affinity estimate (log intensity, higher = more binding, comparable within an allelic series) | 8.75 upbm affinity estimate (log intensity, higher = more binding, comparable within an allelic series) | 8.98 upbm affinity estimate (log intensity, higher = more binding, comparable within an allelic series) | 8.86 upbm affinity estimate (log intensity, higher = more binding, comparable within an allelic series) | 8.9 upbm affinity estimate (log intensity, higher = more binding, comparable within an allelic series) | 8.78 upbm affinity estimate (log intensity, higher = more binding, comparable within an allelic series) | 8.82 upbm affinity estimate (log intensity, higher = more binding, comparable within an allelic series) | 9 upbm affinity estimate (log intensity, higher = more binding, comparable within an allelic series) | 8.92 upbm affinity estimate (log intensity, higher = more binding, comparable within an allelic series) | 8.88 upbm affinity estimate (log intensity, higher = more binding, comparable within an allelic series) | 8.84 upbm affinity estimate (log intensity, higher = more binding, comparable within an allelic series) | 8.88 upbm affinity estimate (log intensity, higher = more binding, comparable within an allelic series) | 8.88 upbm affinity estimate (log intensity, higher = more binding, comparable within an allelic series) |
| CGCAACCG | 9.24 upbm affinity estimate (log intensity, higher = more binding, comparable within an allelic series) | 9.05 upbm affinity estimate (log intensity, higher = more binding, comparable within an allelic series) | 9.23 upbm affinity estimate (log intensity, higher = more binding, comparable within an allelic series) | 9.03 upbm affinity estimate (log intensity, higher = more binding, comparable within an allelic series) | 9.16 upbm affinity estimate (log intensity, higher = more binding, comparable within an allelic series) | 9.07 upbm affinity estimate (log intensity, higher = more binding, comparable within an allelic series) | 9.2 upbm affinity estimate (log intensity, higher = more binding, comparable within an allelic series) | 9.18 upbm affinity estimate (log intensity, higher = more binding, comparable within an allelic series) | 9.31 upbm affinity estimate (log intensity, higher = more binding, comparable within an allelic series) | 9.14 upbm affinity estimate (log intensity, higher = more binding, comparable within an allelic series) | 9.12 upbm affinity estimate (log intensity, higher = more binding, comparable within an allelic series) | 9.2 upbm affinity estimate (log intensity, higher = more binding, comparable within an allelic series) | 9.15 upbm affinity estimate (log intensity, higher = more binding, comparable within an allelic series) |
| TATCATCA | 10.9 upbm affinity estimate (log intensity, higher = more binding, comparable within an allelic series) | 10.3 upbm affinity estimate (log intensity, higher = more binding, comparable within an allelic series) | 10.8 upbm affinity estimate (log intensity, higher = more binding, comparable within an allelic series) | 9.94 upbm affinity estimate (log intensity, higher = more binding, comparable within an allelic series) | 10.5 upbm affinity estimate (log intensity, higher = more binding, comparable within an allelic series) | 10.8 upbm affinity estimate (log intensity, higher = more binding, comparable within an allelic series) | 10.2 upbm affinity estimate (log intensity, higher = more binding, comparable within an allelic series) | 10.8 upbm affinity estimate (log intensity, higher = more binding, comparable within an allelic series) | 10.9 upbm affinity estimate (log intensity, higher = more binding, comparable within an allelic series) | 10.8 upbm affinity estimate (log intensity, higher = more binding, comparable within an allelic series) | 10.6 upbm affinity estimate (log intensity, higher = more binding, comparable within an allelic series) | 10.7 upbm affinity estimate (log intensity, higher = more binding, comparable within an allelic series) | 10.7 upbm affinity estimate (log intensity, higher = more binding, comparable within an allelic series) |
| GCGCTGCC | 8.75 upbm affinity estimate (log intensity, higher = more binding, comparable within an allelic series) | 8.74 upbm affinity estimate (log intensity, higher = more binding, comparable within an allelic series) | 8.81 upbm affinity estimate (log intensity, higher = more binding, comparable within an allelic series) | 8.85 upbm affinity estimate (log intensity, higher = more binding, comparable within an allelic series) | 8.8 upbm affinity estimate (log intensity, higher = more binding, comparable within an allelic series) | 8.76 upbm affinity estimate (log intensity, higher = more binding, comparable within an allelic series) | 8.77 upbm affinity estimate (log intensity, higher = more binding, comparable within an allelic series) | 8.82 upbm affinity estimate (log intensity, higher = more binding, comparable within an allelic series) | 8.75 upbm affinity estimate (log intensity, higher = more binding, comparable within an allelic series) | 8.8 upbm affinity estimate (log intensity, higher = more binding, comparable within an allelic series) | 8.69 upbm affinity estimate (log intensity, higher = more binding, comparable within an allelic series) | 8.71 upbm affinity estimate (log intensity, higher = more binding, comparable within an allelic series) | 8.78 upbm affinity estimate (log intensity, higher = more binding, comparable within an allelic series) |
| CCGGCGCC | 8.8 upbm affinity estimate (log intensity, higher = more binding, comparable within an allelic series) | 8.98 upbm affinity estimate (log intensity, higher = more binding, comparable within an allelic series) | 8.96 upbm affinity estimate (log intensity, higher = more binding, comparable within an allelic series) | 9.05 upbm affinity estimate (log intensity, higher = more binding, comparable within an allelic series) | 9 upbm affinity estimate (log intensity, higher = more binding, comparable within an allelic series) | 8.85 upbm affinity estimate (log intensity, higher = more binding, comparable within an allelic series) | 9.03 upbm affinity estimate (log intensity, higher = more binding, comparable within an allelic series) | 8.96 upbm affinity estimate (log intensity, higher = more binding, comparable within an allelic series) | 8.96 upbm affinity estimate (log intensity, higher = more binding, comparable within an allelic series) | 8.98 upbm affinity estimate (log intensity, higher = more binding, comparable within an allelic series) | 8.96 upbm affinity estimate (log intensity, higher = more binding, comparable within an allelic series) | 9.02 upbm affinity estimate (log intensity, higher = more binding, comparable within an allelic series) | 8.9 upbm affinity estimate (log intensity, higher = more binding, comparable within an allelic series) |
| ACGATACC | 11.2 upbm affinity estimate (log intensity, higher = more binding, comparable within an allelic series) | 10.3 upbm affinity estimate (log intensity, higher = more binding, comparable within an allelic series) | 11.1 upbm affinity estimate (log intensity, higher = more binding, comparable within an allelic series) | 9.65 upbm affinity estimate (log intensity, higher = more binding, comparable within an allelic series) | 10.6 upbm affinity estimate (log intensity, higher = more binding, comparable within an allelic series) | 11 upbm affinity estimate (log intensity, higher = more binding, comparable within an allelic series) | 10.4 upbm affinity estimate (log intensity, higher = more binding, comparable within an allelic series) | 11.3 upbm affinity estimate (log intensity, higher = more binding, comparable within an allelic series) | 11.4 upbm affinity estimate (log intensity, higher = more binding, comparable within an allelic series) | 11.1 upbm affinity estimate (log intensity, higher = more binding, comparable within an allelic series) | 10.9 upbm affinity estimate (log intensity, higher = more binding, comparable within an allelic series) | 11.1 upbm affinity estimate (log intensity, higher = more binding, comparable within an allelic series) | 11 upbm affinity estimate (log intensity, higher = more binding, comparable within an allelic series) |
